# Experimental data from PubChem BioAssay AID1159580 (chemical genetic matrix, 2015).
# “And” between values parts separate entries of the source, which are not always exact repeats. Equal values may be shown once. The whole screen tested about 5,500 compounds, of which about 2,000 (36%) were called active. Roughly 18% stayed inconclusive and do not appear here. Some of the results follow. Unmarked numbers belong to inactive results. Rule as the data show it: active = normalized growth mostly below about 0.91 (no sharp cut-off); inconclusive = no clear call, values can overlap the other calls; inactive = mostly above about 0.92.
# Assay: chemical genetic growth profiling, strain panel (AID 1159580);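 also: tested at 20 µM; growth read once vehicle control cultures reached saturation at 30 °C; 1 = growth at the plate median or of vehicle wells; lower values mean less growth of the strain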
# Details: S. cerevisiae deletion strains, growth OD
smiles,measurement,setting,value
C=CCc1cc(OC)c2c(c1OC)OCO2,normalized growth,"locus YAL013W, strain DEP1, stronger effect = lower value",0.971
same,normalized growth,"locus YAL021C, strain ccr4, stronger effect = lower value",1
same,normalized growth,"locus YAL026C, strain drs2, stronger effect = lower value",0.955
same,normalized growth,"locus YAL030W, strain snc1, stronger effect = lower value",0.95
same,normalized growth,"locus YBL061C, strain skt5, stronger effect = lower value",0.926
same,normalized growth,"locus YBR009C, strain hhf1, stronger effect = lower value",0.938
same,normalized growth,"locus YBR021W, strain FUR4, stronger effect = lower value",0.934
same,normalized growth,"locus YBR023C, strain chs3, stronger effect = lower value",0.902 (active)
same,normalized growth,"locus YBR171W, strain sec66, stronger effect = lower value",0.874 (active)
same,normalized growth,"locus YBR229C, strain ROT2, stronger effect = lower value",0.996
same,normalized growth,"locus YBR231C, strain swc5, stronger effect = lower value",0.982
same,normalized growth,"locus YBR279W, strain paf1, stronger effect = lower value",0.966
same,normalized growth,"locus YCL011C, strain gbp2, stronger effect = lower value",0.937
same,normalized growth,"locus YCL016C, strain dcc1, stronger effect = lower value",0.937
same,normalized growth,"locus YCL029C, strain bik1, stronger effect = lower value",0.945
same,normalized growth,"locus YCL061C, strain MRC1, stronger effect = lower value",0.944
same,normalized growth,"locus YCL069W, strain vba3, stronger effect = lower value",0.969
same,normalized growth,"locus YCR088W, strain abp1, stronger effect = lower value",0.954
same,normalized growth,"locus YDL005C, strain med2, stronger effect = lower value",0.992
same,normalized growth,"locus YDL035C, strain GPR1, stronger effect = lower value",0.968
same,normalized growth,"locus YDL040C, strain nat1, stronger effect = lower value",0.924 (active)
same,normalized growth,"locus YDL074C, strain BRE1, stronger effect = lower value",0.91
same,normalized growth,"locus YDL101C, strain DUN1, stronger effect = lower value",0.995
same,normalized growth,"locus YDL134C, strain PPH21, stronger effect = lower value",0.982
same,normalized growth,"locus YDL185W, strain tfp1, stronger effect = lower value",0.968
same,normalized growth,"locus YDL192W, strain arf1, stronger effect = lower value",0.956
same,normalized growth,"locus YDR001C, strain nth1, stronger effect = lower value",0.93
same,normalized growth,"locus YDR069C, strain doa4, stronger effect = lower value",1.06
same,normalized growth,"locus YDR101C, strain arx1, stronger effect = lower value",0.908 (active)
same,normalized growth,"locus YDR137W, strain rgp1, stronger effect = lower value",0.955
same,normalized growth,"locus YDR150W, strain NUM1, stronger effect = lower value",0.979
same,normalized growth,"locus YDR159W, strain sac3, stronger effect = lower value",0.797 (active)
same,normalized growth,"locus YDR162C, strain NBP2, stronger effect = lower value",0.951
same,normalized growth,"locus YDR195W, strain ref2",1.22 [resistant] (active)
same,normalized growth,"locus YDR297W, strain sur2, stronger effect = lower value",0.94
same,normalized growth,"locus YDR318W, strain mcm21, stronger effect = lower value",0.947
same,normalized growth,"locus YDR334W, strain swr1, stronger effect = lower value",1.02
same,normalized growth,"locus YDR335W, strain msn5, stronger effect = lower value",0.982
same,normalized growth,"locus YDR388W, stronger effect = lower value",0.947
same,normalized growth,"locus YDR392W, strain spt3, stronger effect = lower value",0.378 (active)
same,normalized growth,"locus YDR502C, strain sam2, stronger effect = lower value",0.929
same,normalized growth,"locus YEL003W, strain gim4, stronger effect = lower value",0.955
same,normalized growth,"locus YEL037C, strain rad23, stronger effect = lower value",0.987
same,normalized growth,"locus YEL061C, strain CIN8 (second series), stronger effect = lower value",0.946
same,normalized growth,"locus YEL061C, strain CIN8, stronger effect = lower value",0.966
same,normalized growth,"locus YER015W, strain faa2, stronger effect = lower value",0.955
same,normalized growth,"locus YER016W, strain bim1, stronger effect = lower value",0.938
same,normalized growth,"locus YER110C, stronger effect = lower value",0.929
same,normalized growth,"locus YER111C, strain swi4, stronger effect = lower value",0.898 (active)
same,normalized growth,"locus YER155C, strain BEM2 (second series), stronger effect = lower value",0.462 (active)
same,normalized growth,"locus YER155C, strain BEM2, stronger effect = lower value",0.96
same,normalized growth,"locus YER167W, strain BCK2, stronger effect = lower value",0.938
same,normalized growth,"locus YFR010W, strain ubp6, stronger effect = lower value",1.06
same,normalized growth,"locus YGL078C, strain dbp3, stronger effect = lower value",0.959
same,normalized growth,"locus YGL086W, strain mad1, stronger effect = lower value",0.962
same,normalized growth,"locus YGL167C, strain pmr1, stronger effect = lower value",0.908 (active)
same,normalized growth,"locus YGL173C, strain kem1, stronger effect = lower value",0.909
same,normalized growth,"locus YGL227W, strain vid30, stronger effect = lower value",0.882 (active)
same,normalized growth,"locus YGL240W, strain doc1, stronger effect = lower value",0.839 (active)
same,normalized growth,"locus YGL248W, strain PDE1, stronger effect = lower value",0.983
same,normalized growth,"locus YGL253W, strain hxk2, stronger effect = lower value",0.945
same,normalized growth,"locus YGR078C, strain PAC10, stronger effect = lower value",0.903
same,normalized growth,"locus YGR135W, strain pre9, stronger effect = lower value",0.948
same,normalized growth,"locus YGR229C, strain SMI1, stronger effect = lower value",0.932
same,normalized growth,"locus YGR252W, strain gcn5, stronger effect = lower value",0.969
same,normalized growth,"locus YHR013C, strain ard1, stronger effect = lower value",1.32 [resistant] (active)
same,normalized growth,"locus YHR027C, strain rpn1, stronger effect = lower value",0.947
same,normalized growth,"locus YHR030C, strain SLT2, stronger effect = lower value",0.963 and 0.999
same,normalized growth,"locus YHR079C, strain IRE1 (second series), stronger effect = lower value",0.932
same,normalized growth,"locus YHR079C, strain IRE1, stronger effect = lower value",0.995
same,normalized growth,"locus YHR094C, strain hxt1, stronger effect = lower value",0.935
same,normalized growth,"locus YHR129C, strain ARP1, stronger effect = lower value",0.955
same,normalized growth,"locus YHR142W, strain chs7, stronger effect = lower value",0.723 (active)
same,normalized growth,"locus YHR200W, strain rpn10, stronger effect = lower value",0.969
same,normalized growth,"locus YIL066C, strain RNR3, stronger effect = lower value",0.979
same,normalized growth,"locus YIL073C, strain SPO22, stronger effect = lower value",1.07
same,normalized growth,"locus YIL125W, strain kgd1, stronger effect = lower value",0.934
same,normalized growth,"locus YIR030C, strain dcg1, stronger effect = lower value",0.933
same,normalized growth,"locus YJL092W, strain hpr5, stronger effect = lower value",0.922
same,normalized growth,"locus YJL095W, strain BCK1 (second series), stronger effect = lower value",0.879 (active)
same,normalized growth,"locus YJL095W, strain BCK1, stronger effect = lower value",0.868 and 0.994
same,normalized growth,"locus YJL115W, strain asf1, stronger effect = lower value",0.978
same,normalized growth,"locus YJL129C, strain trk1, stronger effect = lower value",0.942
same,normalized growth,"locus YJL134W, strain LCB3, stronger effect = lower value",0.973
same,normalized growth,"locus YJL154C, strain vps35, stronger effect = lower value",0.989
same,normalized growth,"locus YJL164C, strain tpk1, stronger effect = lower value",0.939
same,normalized growth,"locus YJL166W, strain qcr8, stronger effect = lower value",0.934
same,normalized growth,"locus YJL168C, strain set2, stronger effect = lower value",0.94
same,normalized growth,"locus YJL187C, strain SWE1 (second series), stronger effect = lower value",0.985
same,normalized growth,"locus YJL187C, strain SWE1, stronger effect = lower value",0.945
same,normalized growth,"locus YJR043C, strain POL32, stronger effect = lower value",1.05
same,normalized growth,"locus YJR066W, strain TOR1, stronger effect = lower value",0.95
